In the supplement of paper PMC10646978:
± gives the standard deviation.

Experiments:
Details in all cases: modulator concentration 10 µM
[1] = test system: RAW-Dual (murine macrophage reporter line); assay: NF-kB reporter (SEAP) activity fold change vs agonist alone; higher = enhanced NF-kB activity
Method in brief: (§1)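 Compound reached 10 μM final in each well by pin transfer, onto RAW-Dual murine macrophage reporter cells seeded at 50 000 per well in 384-well plates. After 1 hour at 37 °C, the cells were stimulated overnight with a PRR agonist. SEAP in the supernatant was read with QUANTI-Blue at 620 nm absorbance for NF-κB, and Lucia luciferase was read with QUANTI-Luc luminescence for IRF. Each signal was turned into fold change against the mean agonist-only control on the same plate, and two replicate plates were averaged with propagated errors.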

[2] = test system: RAW-Dual (murine macrophage reporter line); assay: IRF reporter (Lucia luciferase) activity fold change vs agonist alone; higher = enhanced IRF activity
Method in brief: as §1

[3] = test system: RAW-Dual (murine macrophage reporter line); assay: viability score (confluency relative to resting cells, overnight) (fraction); higher = more viable, active = viable (0.7 or more)
Method in brief: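 RAW-Dual macrophages in 384-well plates were incubated overnight with compound, final concentration 10 μM. Confluency images from IncuCyte were processed in IncuCyte software into two masks covering all imaged wells. The viability score is each well's confluency relative to resting cells, and a compound met the cutoff when both masks exceeded 70% of resting cells.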

[4] = agonist: CpG ODN 1826 0.5 ug/mL

| Compound | NF-kB reporter [1, 4] | NF-kB reporter ([1]; agonist: LPS 0.1 ug/mL) | NF-kB reporter ([1]; agonist: MPLA […]) | IRF reporter ([2]; agonist: 3'3'-cGAMP 10 ug/mL) | IRF reporter ([2]; agonist: LPS 0.1 ug/mL) | IRF reporter ([2]; agonist: MPLA […]) | viability score [3] |
| --- | --- | --- | --- | --- | --- | --- | --- |
| CSCCC(NC(C)=O)C(=O)NC1CCN(c2nc(C)nc3c2CCCC3)CC1 (centres undefined) | 0.836 ± 0.061 | 1.06 ± 0.086 | 0.896 ± 0.048 | 0.957 ± 0.073 | 1.29 ± 0.18 | 1.17 ± 0.16 | 0.999 (active) |
| CC(C)(C)C1CCc2c(sc(NC(=O)c3cccs3)c2C(=O)N2CCCC2)C1 (centres undefined) | 0.93 ± 0.073 | 1.06 ± 0.061 | 0.993 ± 0.13 | 0.984 ± 0.027 | 1.14 ± 0.12 | 1.03 ± 0.068 | 1.01 (active) |
| CCCC1CCC(c2ccc(C(=O)NNC(=O)c3ccc(C4CCC(CCC)CC4)cc3)cc2)CC1 (centres undefined) | 0.984 ± 0.059 | 1.01 ± 0.07 | 0.936 ± 0.059 | 0.898 ± 0.035 | 1.43 ± 0.11 | 1.13 ± 0.21 | 1.01 (active) |
| O=C(NC1CCCCCC1)c1ccc([N+](=O)[O-])cc1Cl | 1.1 ± 0.084 | 0.94 ± 0.07 | 0.919 ± 0.1 | 0.804 ± 0.035 | 1.08 ± 0.14 | 1.08 ± 0.13 | 0.983 (active) |
| O=C(CC1Sc2ccccc2NC1=O)Nc1ccccc1Cl (centres undefined) | 1 ± 0.079 | 0.989 ± 0.067 | 1.01 ± 0.036 | 1.15 ± 0.21 | 1.04 ± 0.043 | 1.04 ± 0.15 | 1 (active) |
| CN1CCN2c3ccccc3Cc3ccccc3C2C1.Cl (centres undefined) | 1 ± 0.14 | 1.07 ± 0.34 | 0.835 ± 0.058 | 0.68 ± 0.032 | 1.32 ± 0.3 | 1.2 ± 0.13 | 0.307 (inactive) |
| COc1cc2c(Oc3ccc(NC(=O)C4(C(=O)Nc5ccc(F)cc5)CC4)cc3F)ccnc2cc1OCCCN1CCOCC1 | 0.179 ± 0.0098 | 0.146 ± 0.013 | 0.238 ± 0.011 | 0.0512 ± 0.015 | 0.0684 ± 0.0041 | 0.138 ± 0.025 | 0.136 (inactive) |
| O=C(Nc1cc(C(F)(F)F)cc(C(F)(F)F)c1)c1cc(Br)ccc1Cl | 0.966 ± 0.11 | 1.02 ± 0.066 | 0.912 ± 0.059 | 0.693 ± 0.043 | 1.52 ± 0.2 | 1.05 ± 0.2 | 1.01 (active) |
| CCc1ccc2oc(-c3ccc(NC(=O)c4ccc(C)c([N+](=O)[O-])c4)cc3)nc2c1 | 1.02 ± 0.08 | 1.04 ± 0.059 | 0.931 ± 0.089 | 1 ± 0.025 | 1.6 ± 0.22 | 1.33 ± 0.16 | 1.01 (active) |
| O=C(NCCN1CCN(c2ccc(Cl)cc2)CC1)c1cnccn1 | 0.974 ± 0.076 | 0.967 ± 0.086 | 1 ± 0.03 | 0.982 ± 0.049 | 1.01 ± 0.055 | 0.919 ± 0.097 | 0.998 (active) |
| Cc1nnsc1C(=O)Nc1ccccc1C(F)(F)F | 1.1 ± 0.084 | 0.954 ± 0.077 | 1 ± 0.048 | 0.969 ± 0.039 | 0.993 ± 0.11 | 0.929 ± 0.15 | 1 (active) |
| CCOC(=O)C1=C(C)NC(C)=C(C(=O)OCC)C1c1ccc(Cl)cc1 | 0.3 ± 0.023 | 0.27 ± 0.019 | 0.748 ± 0.026 | 0.743 ± 0.061 | 0.636 ± 0.084 | 1.67 ± 0.2 | 0.187 (inactive) |
